Measured values taken from the supplement of paper PMC10933113.
Structures can show the parent of a compound that is named as a salt. ± gives the uncertainty stated by the source.

System: THP-1
Experiment: CD54 surface expression induction over DMSO control (% over DMSO); higher = stronger dendritic cell activation
Conditions: exposure time: 24 h
Protocol: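 hCLAT-like CD54 and CD86 surface expression on THP1 cells after 24 h exposure at a single concentration (highest non-cytotoxic concentration, or 100-200 µM if not cytotoxic). Flow cytometry (iQue) was run on 5,000 live cells.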

In order of falling “CD54 surface expression induction” value:
1. NC(=O)n1c(O)c(C(=O)c2cccs2)c2cc(Cl)ccc21 [Tenidap*] (200 µM)  157 ± 35
2. C=C1CC[C@H](O)C/C1=C/C=C1\CCC[C@]2(C)[C@@H]([C@H](C)/C=C/[C@H](C)C(C)C)CC[C@@H]12 [Ergocalciferol*] (100 µM)  108 ± 7.2
3. CC1=C(/C=C/C(C)=C\C=C\C(C)=C\C(=O)O)C(C)(C)CCC1 [9-cis Retinoic acid] (100 µM)  44.4 ± 15
4. CC(C)(C)c1cc(O)c(C(C)(C)C)cc1O [2,5-Di-tert-butylbenzene-1,4-diol] (100 µM)  38.2 ± 50
5. Cc1ccc(O)c2ncccc12 [Tiliquinol] (10 µM)  26.6 ± 6.2
6. O=C(CS)Nc1ccccc1 [Thioglycolic acid anilide] (300 µM)  24 ± 1.8
7. CCCCCCCCCCCCCC[N+](C)(C)C [Tetradonium bromide] (10 µM)  17.7 ± 3.4
8. CCCCCCCCCCCC(=O)NCCCN(C)C [N-[3-(Dimethylamino)propyl]dodecanamide] (200 µM)  14.4 ± 11
9. C=CCOC(Cn1ccnc1)c1ccc(Cl)cc1Cl (stereo not given) [Imazalil sulfate] (100 µM)  11.6 ± 11
10. CC(=O)Oc1ccc(C2(c3ccc(OC(C)=O)cc3)C(=O)Nc3ccccc32)cc1 [Oxyphenisatin acetate] (100 µM)  9.56 ± 1.9
11. Cc1cc(C2(c3cc(C)c(O)cc3C)OS(=O)(=O)c3ccccc32)c(C)cc1O [p-Xylenol blue] (200 µM)  8.91 ± 6.7
12. O=C(Nc1ccccc1)c1cc([N+](=O)[O-])ccc1Cl [2-Chloro-5-nitro-N-phenylbenzamide] (200 µM)  4.72 ± 3.4
13. Cc1ccc2c(c1[N+](=O)[O-])C(=O)c1ccccc1C2=O [2-Methyl-1-nitroanthraquinone] (10 µM)  4.18 ± 2.8
14. C=CC(=O)OCCn1c(=O)n(CCOC(=O)C=C)c(=O)n(CCOC(=O)C=C)c1=O (10 µM)  3.33 ± 5.3
15. Oc1ccc(/C=C/c2cc(O)cc(O)c2)cc1 [Resveratrol] (100 µM)  1.74 ± 6.8
16. O=C1OC(OC(=O)c2cccnc2Nc2cccc(C(F)(F)F)c2)c2ccccc21 (stereo not given) [Talniflumate] (100 µM)  1.7 ± 0.62
17. O=C(NS(=O)(=O)/C=C/c1ccccc1)c1ccc(F)cc1Cl (200 µM)  1.54 ± 2.2
18. O=C(O)Cn1c(C(=O)Nc2nc(-c3ccccc3Cl)cs2)cc2ccccc21 [Lintitript] (100 µM)  1.24 ± 1.1
19. O=C(/C=C/C=C/c1ccc2c(c1)OCO2)N1CCCCC1 [Piperine] (100 µM)  0.08 ± 0.77
20. CCc1oc2ccccc2c1C(=O)c1cc(I)c(O)c(I)c1 [Benziodarone] (100 µM)  -0.07 ± 0.74
21. Oc1ccc2ccccc2c1N=Nc1ccccc1 [C.I. Solvent Yellow 14] (200 µM)  -0.27 ± 5.9
22. O=C(O)CCCCCCCCC(=O)O [Decanedioic acid] (200 µM)  -0.56 ± 5.1
23. CCCSS/C(CCO)=C(/C)N(C=O)Cc1cnc(C)nc1N [Prosultiamine] (10 µM)  -0.63 ± 2.5
24. C=CC(=O)OCCOC(=O)CCC(=O)O [4-[2-(Acryloyloxy)ethoxy]-4-oxobutanoic acid] (200 µM)  -1.6 ± 8.8
25. Nc1cc(-c2ccncc2)c[nH]c1=O [Amrinone] (100 µM)  -1.65 ± 0.59
26. CC(C(=O)O)c1ccc(/C=C2\CCCCC2=O)cc1 (stereo not given) [Pelubiprofen] (100 µM)  -1.67 ± 0.26
27. c1ccc2[nH]c(-c3cscn3)nc2c1 [Thiabendazole] (100 µM)  -2.19 ± 1.1
28. Nc1ncn([C@@H]2O[C@H](CO)[C@@H](O)[C@H]2O)c(=O)n1 [5-Azacytidine] (10 µM)  -4.02 ± 3.5
29. O=C(Nc1ccccc1)c1cc(Cl)ccc1O [5-Chlorosalicylanilide] (10 µM)  -4.26 ± 3.3
30. C=CC(=O)OCCCCCCOC(=O)C=C [1,6-Hexanediol diacrylate] (100 µM)  -4.54 ± 2.9
31. COc1ccc(C(=O)c2ccc(C)cc2)c(O)c1 [Mexenone] (300 µM)  -5.78 ± 3.4
32. CC(C)c1ccc2oc3nc(N)c(C(=O)O)cc3c(=O)c2c1 [Amlexanox] (100 µM)  -5.95 ± 2.7
33. S=C(NC1CCCCC1)NC1CCCCC1 [N,N'-Dicyclohexylthiourea] (10 µM)  -7.65 ± 5.2
34. COc1cc(Nc2c(C#N)cnc3cc(OCCCN4CCN(C)CC4)c(OC)cc23)c(Cl)cc1Cl [Bosutinib] (100 µM)  -7.93 ± 2.6
35. c1ccc(-c2ccccn2)nc1 [2,2'-Dipyridyl] (200 µM)  -9.09 ± 20
36. COc1ccc(-c2cc(=S)ss2)cc1 [Anethole trithione] (100 µM)  -12.4 ± 13
37. O=C(O)c1cn(C2CC2)c2cc(N3CCNCC3)c(F)cc2c1=O [Ciprofloxacin] (100 µM)  -14.9 ± 5.8
38. C/C=C/C=C/CCCCCCCO [Codlelure] (200 µM)  -18.9 ± 4
39. Cn1sccc1=O [2-Methyl-4-isothiazolin-3-one hydrochloride] (10 µM)  -19.5 ± 27
40. CCCOc1ccc2[nH]c(NC(=O)OC)nc2c1 [Oxibendazole] (100 µM)  -37.7 ± 6.7
